This note sets out measurements from PubChem BioAssay (EPA / NIEHS).

Usually AC50 stands for the concentration at which the activity in the assay is half-maximal.

Active and inactive are the calls of the source. The calls were made as follows: active = hit-call score of the fitted dose curve at least 0.9, where 1 is the maximum; inactive = score below 0.9.

Read-out in test [1]: Vascular endothelial growth factor receptor 2 (Homo sapiens) (UniProt P35968)
As to the kind of experiment: BSK_4H_VEGFRII: BioMAP Diversity Plus: 4H Assay for Vascular endothelial growth factor receptor 2 (VEGFR2) Biomarker Activity (AID 2283031).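 As to AC50: cell-surface VEGFR2 protein level quantified by ELISA.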 The note with it: primary human endothelial cells (HUVEC); actives raise or lower the signal. Put shortly: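 HUVEC (human primary), 4H system; 24 h post-dose; VEGFRII by ELISA; bidirectional curve fit vs DMSO baseline; gain or loss of signal scored.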

Read-out in test [2]: Human Leukocyte Antigen - DR isotype (HLADR), HLA-DRA (gene 3122)
The test can be described thus: BSK_BE3C_HLADR: BioMAP Diversity Plus: BE3C Assay for Human Leukocyte Antigen - DR isotype (HLADR) Biomarker Activity (AID 2283032). The following applies: primary human bronchial epithelial cells; actives raise or lower the signal. The gist of the method: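 Primary human bronchial epithelial cells (BE3C); 24 h chemical exposure; HLA-DR by ELISA; bidirectional curve fit vs DMSO baseline.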

Read-out in test [3]: Vascular cell adhesion molecule 1 (VCAM1), VCAM1 (gene 7412)
The test can be described thus: BSK_4H_VCAM1: BioMAP Diversity Plus: 4H Assay for Vascular cell adhesion molecule 1 (VCAM1) Biomarker Activity (AID 2283033).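 As to outcome: cell-surface VCAM-1 protein measured by ELISA.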 The note with it: primary human endothelial cells (HUVEC); actives raise or lower the signal. Put shortly:
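HUVEC, 24 h post-dose; VCAM-1 by ELISA. Bidirectional curve fit vs DMSO baseline. Parallel SRB total-protein stain (0.1% SRB after 10% TCA fixation, 560 nm) for cytotoxicity.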

Read-out in test [4]: Interferon-gamma inducible Protein 10 (IP10), CXCL10 (gene 3627)
The test can be described thus: BSK_BE3C_IP10: BioMAP Diversity Plus: BE3C Assay for Interferon-gamma inducible Protein 10 (IP10) Biomarker Activity (AID 2283034). The note with it: primary human bronchial epithelial cells; actives raise or lower the signal. The gist of the method: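 ELISA readout of IP-10 in BE3C system: primary human bronchial epithelial cells, 24 h post-dosing; bidirectional curve fit vs DMSO baseline.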

Read-out in test [5]: Monokine induced gamma interferon (MIG), CXCL9 (gene 4283)
As to the kind of experiment: BSK_BE3C_MIG: BioMAP Diversity Plus: BE3C Assay for Monokine induced gamma interferon (MIG) Biomarker Activity (AID 2283035). The following applies: primary human bronchial epithelial cells; actives raise or lower the signal. The gist of the method: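 ELISA quantified MIG after 24 h exposure of primary bronchial epithelial cultures, analysed in both directions relative to DMSO. Cytotoxicity tracked in parallel cultures by sulforhodamine B staining.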

Read-out in test [6]: Plasminogen activator inhibitor-1 (PAI1), SERPINE1 (gene 5054)
The test can be described thus: BSK_BE3C_PAI1: BioMAP Diversity Plus: BE3C Assay for Plasminogen activator inhibitor-1 (PAI1) Biomarker Activity (AID 2283037). The following applies: primary human bronchial epithelial cells; actives raise or lower the signal. Put shortly: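 ELISA read-out of PAI-1 from human bronchial epithelial primary cells, 24 h post-dosing; bidirectional curve fit vs DMSO baseline, gain or loss of signal scored.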

Read-out in test [7]: urokinase plasminogen activator (uPA), PLAU (gene 5328)
As to the kind of experiment: BSK_BE3C_uPA: BioMAP Diversity Plus: BE3C Assay for urokinase plasminogen activator (uPA) Biomarker Activity (AID 2283038).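 As to outcome: uPA protein level quantified by ELISA in cell cultures; uPA read one day after compound addition.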 The following applies: primary human bronchial epithelial cells; actives raise or lower the signal. The gist of the method: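 ELISA read-out of uPA in human lung primary bronchial epithelial cultures, 24 h post-dosing. Gain or loss of signal fitted bidirectionally relative to DMSO baseline; cytotoxicity checked in parallel cultures via SRB total protein stain.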

Read-out in test [8]: Urokinase-type plasminogen activator receptor (uPAR), PLAUR (gene 5329)
The test can be described thus: BSK_BE3C_uPAR: BioMAP Diversity Plus: BE3C Assay for Urokinase-type plasminogen activator receptor (uPAR) Biomarker Activity (AID 2283039).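 As to outcome: uPAR protein level measured by ELISA on the cells; cells exposed to compound for one day before measurement.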 The note with it: primary human bronchial epithelial cells; actives raise or lower the signal. The gist of the method: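 ELISA readout of uPAR on human lung primary bronchial epithelial cells, 24 h post-dosing. Bidirectional curve fit relative to DMSO vehicle baseline; gain or loss of signal both scored.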

Read-out in test [9]: Interleukin-6 (IL6), IL6 (gene 3569)
The test can be described thus: BSK_CASM3C_IL6: BioMAP Diversity Plus: CASM3C Assay for Interleukin-6 (IL6) Biomarker Activity for (AID 2283040). The following applies: primary human coronary artery smooth muscle cells; actives raise or lower the signal.

Read-out in test [10]: Tissue plasminogen activator (tPA), PLAT (gene 5327)
As to the kind of experiment: BSK_BE3C_tPA: BioMAP Diversity Plus: BE3C Assay for Tissue plasminogen activator (tPA) Biomarker Activity (AID 2283041).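 As to outcome: tPA level quantified by ELISA one day after compound addition.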 The note with it: primary human bronchial epithelial cells; actives raise or lower the signal. The gist of the method:
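ELISA read-out of tPA on human primary bronchial epithelial cells, 24 h post-dosing; bidirectional fit vs DMSO negative control/baseline.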

Read-out in test [11]: Interleukin-8 (IL8), CXCL8 (gene 3576)
The test can be described thus: BSK_CASM3C_IL8: BioMAP Diversity Plus: CASM3C Assay for Interleukin-8 (IL8) Biomarker Activity (AID 2283042).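 Also: IL-8 protein level quantified by ELISA.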 The note with it: primary human coronary artery smooth muscle cells; actives raise or lower the signal.

Read-out in test [12]: Human Leukocyte Antigen - DR isotype (HLADR), HLA-DRA (gene 3122)
As to the kind of experiment: BSK_CASM3C_HLADR: BioMAP Diversity Plus: CASM3C Assay for Human Leukocyte Antigen - DR isotype (HLADR) Biomarker Activity (AID 2283043).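 Also: cell-surface HLA-DR protein level quantified by ELISA.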 The note with it: primary human coronary artery smooth muscle cells; actives raise or lower the signal.

Read-out in test [13]: Macrophage colony-stimulating factor (MCSF), CSF1 (gene 1435)
As to the kind of experiment: BSK_CASM3C_MCSF: BioMAP Diversity Plus: CASM3C Assay for Macrophage colony-stimulating factor (MCSF) Biomarker Activity (AID 2283044).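 Also: M-CSF protein amount quantified by ELISA after 24 h exposure.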 The following applies: primary human coronary artery smooth muscle cells; actives raise or lower the signal.

Read-out in test [14]: Low-density lipoprotein receptor (LDLR), LDLR (gene 3949)
The test can be described thus: BSK_CASM3C_LDLR: BioMAP Diversity Plus: CASM3C Assay for Low-density lipoprotein receptor (LDLR) Biomarker Activity (AID 2283045).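 Also: LDLR protein level on the cell surface quantified by ELISA.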 The note with it: primary human coronary artery smooth muscle cells; actives raise or lower the signal.

Read-out in test [15]: Monocyte Chemoattractant Protein-1 (MCP1), CCL2 (gene 6347)
As to the kind of experiment: BSK_CASM3C_MCP1: BioMAP Diversity Plus: CASM3C Assay for Monocyte Chemoattractant Protein-1 (MCP1) Biomarker Activity (AID 2283046).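 Also: MCP-1 level quantified by ELISA 24 h after dosing.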 The following applies: primary human coronary artery smooth muscle cells; actives raise or lower the signal.

Test [16] in a line: BSK_CASM3C_Proliferation: Cell Proliferation Assessment in the BioMAP Diversity Plus: CASM3C Assay (AID 2283047).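 Also: sulforhodamine B total protein stain as relative cell number at 560 nm; sub-confluent cells exposed 48 h before staining; fitted both ways against DMSO so gain or loss of cell number.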 The following applies: primary human coronary artery smooth muscle cells.
Read-out in test [17]: Monokine induced gamma interferon (MIG), CXCL9 (gene 4283)
The test can be described thus: BSK_CASM3C_MIG: BioMAP Diversity Plus: CASM3C Assay for Monokine induced gamma interferon (MIG) Biomarker Activity (AID 2283048).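 Also: MIG protein level measured by ELISA.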 The note with it: primary human coronary artery smooth muscle cells; actives raise or lower the signal.

Read-out in test [18]: serum amyloid A (SAA), SAA1 (gene 6288)
As to the kind of experiment: BSK_CASM3C_SAA: BioMAP Diversity Plus: CASM3C Assay for serum amyloid A (SAA) Biomarker Activity (AID 2283049).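 Also: SAA protein level quantified by ELISA.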 The following applies: primary human coronary artery smooth muscle cells; actives raise or lower the signal.

The nature of test [19]: BSK_CASM3C_SRB: Viability Assessment in the BioMAP Diversity Plus: CASM3C Assay (AID 2283050).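 Also: total protein by SRB staining as cytotoxicity measure in parallel cultures; cells exposed to compound for 24 h.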 The following applies: primary human coronary artery smooth muscle cells.

As for `CCOC(=O)CCC(=O)OCC`, the result in test [1], in [2], in test [3], in test [4], in test [5] and in test [6] was inactive. For the same compound, the result in [7], in test [8], in [9], in test [10], in test [11] and in test [12] was inactive. Besides, the outcome in test [13], in test [14], in test [15], in test [16], in test [17] and in test [18] was inactive. In addition, in [19], the outcome was inactive.

Consider `CN1CCN(Cc2cc(-c3ccc4[nH]c(=O)oc4c3)co2)[C@@H](c2ccc(F)cc2)C1`, for which the outcome in test [1], in test [2], in [3], in test [4], in test [5] and in test [6] was inactive. In addition, the result in test [7], in [8], in [9], in test [11], in [12] and in test [13] was inactive. Besides, the outcome in [14], in test [17], in test [18] and in test [19] was inactive. The AC50 is 3.27 µM (active) in [10], 0.736 µM (active) in test [15] and 12.3 µM (active) in test [16].

Take `CCCCCCCC=O`: the result in test [1], in test [2], in test [3], in [4], in [5] and in test [6] was inactive. Besides, the outcome in test [7], in test [8], in [9], in [10], in test [11] and in test [12] was inactive. Moreover, the outcome in test [13], in test [14], in test [15], in test [16], in test [17] and in [18] was inactive. For the same compound, in test [19], the outcome was inactive.

`CCCCN(CCCC)CCCC`: the outcome in test [1], in [2], in test [3], in test [4], in [5] and in test [6] was inactive. The outcome in test [7], in [8], in test [9], in [10], in [11] and in test [12] was inactive. For the same compound, the result in test [13], in test [14], in [15], in [16], in test [17] and in test [18] was inactive. Further, the result in test [19] was inactive.

In the case of `c1cc(-c2ccncc2)ccn1`, the result in [1], in [2], in test [3], in test [4], in test [5] and in test [6] was inactive. Besides, the result in [7], in test [8], in test [9], in test [10], in [11] and in test [12] was inactive. Also, the outcome in test [13], in test [14], in test [15], in test [16], in test [17] and in test [18] was inactive. Moreover, the outcome in test [19] was inactive.

Regarding `CC(CO)OC(C)CO` (centres undefined) (tested in a mixture with another compound), the outcome in test [1], in [2], in test [3], in test [4], in [5] and in test [6] was inactive. For the same compound, the result in [7], in test [8], in test [9], in [10], in test [11] and in test [12] was inactive. For the same compound, the outcome in test [13], in test [14], in [15], in test [16], in [17] and in [18] was inactive. Also, the result in test [19] was inactive.

`CCc1c(C(=O)NN2CCCCC2)nn(-c2ccc(Cl)cc2Cl)c1-c1ccc(Br)cc1`: the AC50 is 9.41 µM (active) in test [1]; 11 µM (active) in test [2]; 9.11 µM (active) in [3]; 24 µM (active) in test [4]; 11 µM (active) in test [6]; 33.3 µM (active) in test [7]. The AC50 in [8] was 14.4 µM (active); in test [10] it was 20 µM (active); in test [12], 29.9 µM (active); in test [15] it was 33.8 µM (active); in test [16] it was 20.2 µM (active); in [19] it was 16.8 µM (active). In addition, the outcome in test [5], in test [9], in [11], in test [13], in [14] and in test [17] was inactive. For the same compound, in test [18], the outcome was inactive.

Take `COC(=O)c1ccc(O)cc1`: the result in test [1], in test [2], in [3], in [4], in test [5] and in test [6] was inactive. In addition, the result in test [7], in test [8], in [10], in test [11], in test [12] and in [13] was inactive. The result in test [14], in test [15], in test [16], in test [17], in test [18] and in [19] was inactive.

`Nc1ccc(S(=O)(=O)c2ccc(N)cc2)cc1`: the outcome in test [1], in test [2], in test [3], in test [4], in test [5] and in test [6] was inactive. Moreover, the result in [7], in test [8], in test [9], in [10], in test [11] and in test [12] was inactive. Also, the outcome in test [13], in test [14], in test [15], in [16], in test [17] and in test [18] was inactive. Moreover, in test [19], the outcome was inactive.

Consider `O=c1[nH]cc(F)c(=O)[nH]1`, for which the outcome in test [1], in test [2], in test [3], in [4], in test [5] and in test [6] was inactive. The outcome in test [7], in [8], in test [9], in test [10], in test [11] and in test [12] was inactive. Further, the outcome in test [13], in [14], in test [15], in test [17], in test [18] and in test [19] was inactive. In test [16], the concentration at half-maximal activity (AC50) was 13.7 µM (active).
